In PubChem BioAssay AID504332 (National Center for Advancing Translational Sciences (NCATS), 2011):
Among all 350,000 compounds or so, about 31,000 (8.9%) were called active. A call without a number means that no potency is given here. Another 15% or so got no clear call; they are omitted. This is one part of a sample in which actives are shown more often than they occur. Unmarked numbers belong to inactive results. Calls come from the whole dose curve; as a rule, active = well fitted inhibition curve with a large enough effect; inconclusive = small, poorly fitted or top-dose-only effect; inactive = no such curve, though single readings can be large or run the other way.
Note: nearly all actives have a fitted effect of over 75% in size.
Potency is the fitted concentration of half-maximal effect.

The molecules below were run against Histone-lysine N-methyltransferase EHMT2 (Homo sapiens) (UniProt Q96KQ7) (assay: qHTS Assay for Inhibitors of Histone Lysine Methyltransferase G9a). Details: G9a H3K9 monomethylation, AlphaScreen, 2 h; series mostly up to 59 µM.
Sequence of Histone-lysine N-methyltransferase EHMT2 (Homo sapiens) (Q96KQ7 913-1193 limits assumed): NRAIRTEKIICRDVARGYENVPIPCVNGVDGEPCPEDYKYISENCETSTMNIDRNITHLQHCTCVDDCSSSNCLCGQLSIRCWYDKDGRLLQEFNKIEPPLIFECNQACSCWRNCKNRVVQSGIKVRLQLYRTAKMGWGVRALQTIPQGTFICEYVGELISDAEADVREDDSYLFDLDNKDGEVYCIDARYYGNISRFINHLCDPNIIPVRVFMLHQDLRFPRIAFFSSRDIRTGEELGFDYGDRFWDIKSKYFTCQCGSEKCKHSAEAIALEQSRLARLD
Procedure, shortened: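 G9a (20 nM) was preincubated 15 min with compound, then reacted 2 h at room temperature with 500 nM biotin-H3K9 peptide and 20 µM SAM. Monomethyl-H3K9 detected by AlphaScreen using anti-H3K9me1 antibody.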
With `Cc1cc([N+](=O)[O-])ccc1NC1CCCC1` the Potency was “inactive”. For `CCc1ccccc1NC(=O)c1cnn(-c2ccc(F)cc2)c1C1CCNCC1`, the Potency was “inactive”. For `O=C(NCc1ccccc1)c1cc(-c2cccc(Cl)c2)on1`, the Potency was “inactive”. For `COc1ccc(-c2nn(-c3ccccc3)cc2C(=O)Nc2nc(CC(C)=O)ns2)cc1`, the Potency was “inactive”. For `CC(C)Sc1nnc([C@H](Cc2ccccc2)NC(=O)OC(C)(C)C)o1`, the Potency was 35.5 µM (active). With `CC(C)COc1ccc(C(=O)OCC(=O)NCCC2=CCCCC2)cc1` the Potency was “inactive”. With `CC1(c2ccc(Cl)cc2)NC(=O)N(CC(=O)c2ccc3c(c2)OCO3)C1=O` (configuration not stated) the Potency was “inactive”. `CC(=O)Nc1nc(C)c(-c2csc(Nc3ccc(S(N)(=O)=O)cc3)n2)s1` was tested, and the Potency was “inactive”. In the case of `Cc1cc(C)c(NC(=O)CSc2nc3nccnc3c(=O)n2CCc2c[nH]c3ccccc23)c(C)c1`, the Potency is reported as “inactive”. `CC(C)(C)NC(=O)CSc1nnc(NC(=O)CCc2ccccc2)s1` was tested, and the Potency was “inactive”. `COc1ccc(N2CCN(C(=O)CSCc3nc(-c4ccccc4Cl)oc3C)CC2)cc1` was tested, and the Potency was “inactive”. `Cc1ccc(/C=C2\SC(=S)N(CCC(=O)Nc3ccc(O)cc3)C2=O)cc1` was tested, and the activity, negative = inhibition was 9.57% [at 102 µM]. In the case of `FC(F)(F)c1nnc2sc(-c3ccco3)nn12`, the Potency is reported as “inactive”. `Cc1ccc2nc(-c3ccc(C)c(NC(=O)Cc4ccccc4)c3)oc2c1` was tested, and the Potency was “inactive”. `CCOCC(=O)NCc1ccc2c(c1)cc(C)n2C` was tested, and the Potency was 35.5 µM (active). In the case of `Cc1nc2cc3c(cc2s1)OCO3`, the Potency is reported as “inactive”. For `Cc1ccc(C)c(N2CCN(Cc3nnc(-c4ccccc4)o3)CC2)c1`, the Potency was “inactive”. `CCC(C(=O)Nc1cccc(-c2nc3cccnc3s2)c1C)c1ccccc1` (configuration not stated) was tested, and the Potency was “inactive”. Work on `C=CCNC(=O)COc1coc(CN2CCN(Cc3ccccc3)CC2)cc1=O` yielded an activity, negative = inhibition of 18.3% [at 0.501 µM]. `COc1ccc(-n2c(SCC(=O)Nc3ccc(Cl)c(C)c3)nc3n[nH]c(C)c3c2=N)cc1` was tested, and the Potency was “inactive”. For `Cc1ccc(-n2nc(C)c3c(C)cc(=O)n(CC(=O)Nc4ccc(C(C)C)cc4)c32)cc1`, the Potency was “inactive”. In the case of `O=C(Nc1ccccc1C(=O)N1CCOCC1)c1ccc(Cl)cc1`, the Potency is reported as “inactive”. `CCOC(=O)C1(C)NC(c2ccco2)C2C(=O)N(c3ccccc3)C(=O)C21` (configuration not stated) was tested, and the Potency was “inactive”. In the case of `Cc1ccc(C)c(Cn2c(C)c(CNCc3ccc(F)cc3)c(C(=O)O)c2C)c1`, the Potency is reported as “inactive”. For `CCCCOC(=O)c1ccc(N2C(=O)CC(N3CCN(C/C=C/c4ccccc4)CC3)C2=O)cc1` (configuration not stated), the Potency was “inactive”. With `O=C(NCCc1cccc(F)c1)C1CCCN(c2nc3ccccc3s2)C1` (configuration not stated) the activity, negative = inhibition was 28.4% [at 102 µM]. In the case of `COC(=O)c1ccc(C(=O)NC2CC(C)(C)Cc3c2cnn3-c2ccc(F)cc2)nc1` (configuration not stated), the Potency is reported as “inactive”. `CCOc1ccc(C(=O)CCC(=O)Nc2ccncc2)cc1` showed an activity, negative = inhibition of -14% [at 12.7 µM]. With `O=C(c1ccncc1)N1CCN(S(=O)(=O)c2cc(C(F)(F)F)cc(C(F)(F)F)c2)CC1` the Potency was “inactive”. In the case of `COc1ccccc1N1N=C(c2cccs2)CC1c1ccccc1` (configuration not stated), the Potency is reported as “inactive”. For `Cn1nnnc1SCc1cc(=O)[nH]c2ccccc12`, the Potency was “inactive”. In the case of `COc1ccccc1CNc1nc2ccc(Cl)cc2n2cnnc12`, the Potency is reported as “inactive”. For `CC(=O)Nc1ccc(S(=O)(=O)N2CCN(C3CCCCCCC3)CC2)cc1`, the Potency was “inactive”. In the case of `C[n+]1cc(-c2ccccc2)oc1-c1ccccc1`, the Potency is reported as 50.1 µM (active). `COc1ccc(CN(C)C(=O)CC(c2ccccc2)c2ccccc2)cc1` was tested, and the Potency was “inactive”. In the case of `CCOC(=O)c1sc(NC(=O)CSc2nnc(-c3ccco3)o2)c(C(=O)OCC)c1C`, the Potency is reported as “inactive”. In the case of `CCCCN(Cc1ccccc1)C(=O)C1CCN(Cc2sccc2C)CC1`, the Potency is reported as 14.1 µM (active). `Cc1cc(-c2csc(N)n2)c(C)n1-c1ccccc1` was tested, and the Potency was 11.2 µM (active). In the case of `CCOC(=O)C1=NN(c2ccc(Cl)cc2)/C(=C/C2=NCCc3cc(OC)c(OC)cc32)S1`, the Potency is reported as “inactive”. For `COc1cc(C(=O)Nn2c(CC(C)C)nc3ccccc3c2=O)cc(OC)c1OC`, the Potency was “inactive”. For `CCOc1ccc2nc(NCCNC(=O)C(C)(C)C)c(C)cc2c1`, the Potency was “inactive”. For `Cc1ccc(NC(=O)CSc2nnc(-c3cnccn3)n2Cc2ccco2)cc1C`, the activity, negative = inhibition was 7.37% [at 12.7 µM]. In the case of `COc1ccc(C2C(C(C)=O)=C(O)C(=O)N2Cc2cccnc2)cc1` (configuration not stated), the Potency is reported as 20 µM (active). With `Cc1ccc(NC(=S)NCCc2ccc(Cl)cc2)c(C)c1` the Potency was “inactive”. In the case of `Cc1cccc(S(=O)(=O)c2cn(Cc3ccccc3)c3cc(N4CCOCC4)c(F)cc3c2=O)c1`, the Potency is reported as “inactive”. `O=c1c2ccccc2nnn1CSc1nc2sc3c(c2c(=O)n1CC1CCCO1)CCC3` (configuration not stated) was tested, and the Potency was “inactive”. In the case of `COc1cc(SC)ccc1C(=O)N(Cc1ccccc1)c1ccccc1`, the activity, negative = inhibition is reported as 55.7% [at 102 µM]. With `Cc1ccc(CS(=O)(=O)CCC(=O)NCc2ccc(F)cc2)cc1` the Potency was “inactive”. In the case of `CN(C)/N=C/c1cn(-c2ccccc2)nc1-c1cccnc1`, the Potency is reported as 56.2 µM (active). `COc1ccccc1-c1nnc(C2CCN(C(=O)c3ccc(Cl)cc3)CC2)o1` was tested, and the Potency was “inactive”. For `Cc1ccccc1CNC(=O)CSc1nnc(C)c2c(C)n(-c3ccccc3)nc12`, the Potency was “inactive”. In the case of `CC(=O)c1c(C)[nH]c(=S)c(C#N)c1-c1ccc(F)cc1`, the Potency is reported as 1.41 µM (active). For `CC(Oc1ccc(F)cc1)C(=O)Nc1ccccc1C(=O)NC1CC1` (configuration not stated), the activity, negative = inhibition was -3.62% [at 102 µM]. With `CCOc1ccc(Nc2c(S(=O)(=O)c3ccccc3)cnc3ccccc23)cc1` the Potency was “inactive”. `Cc1ccc(-c2cn3c(n2)sc2cc(C(=O)NCc4cccs4)ccc23)c(C)c1` was tested, and the Potency was “inactive”. In the case of `COc1ccc(/C=C/c2noc(-c3ccccc3OC(C)=O)n2)cc1`, the Potency is reported as “inactive”. `Nc1cc(C(F)(F)F)ccc1N1CCOCC1` was tested, and the Potency was 50.1 µM (active). With `O=C(O)CC1S/C(=N\N=C/c2ccccc2O)N(c2ccc(O)cc2)C1=O` (configuration not stated) the Potency was “inactive”. In the case of `Cc1ccc(S(=O)(=O)N2CCCC(C(=O)N3CCN(C)CC3)C2)cc1` (configuration not stated), the Potency is reported as 10 µM (active). `COc1ccc(C(=O)NNC(=S)NC(=O)c2ccccc2)cc1` was tested, and the Potency was 22.4 µM (active). In the case of `Cc1ccc(C(=O)N/N=C\c2cc(Br)c(Br)o2)cn1`, the Potency is reported as 50.1 µM (active). With `O=S(=O)([N-]c1nc2ccccc2nc1-[n+]1ccc(Cc2ccccc2)cc1)c1ccc(Br)s1` the Potency was 11.2 µM (active).
